Results filed as inconclusive are left out. Calls of active or inactive are those of the source. Calls follow the shape of the dose curve; as a rule, active = well fitted inhibition curve with a large enough effect; inconclusive = small, poorly fitted or top-dose-only effect; inactive = no such curve, though single readings can be large or run the other way.
% is scaled to controls: 0 for no effect and ±100 for the full control effect.

In this assay the target is Papain (Carica papaya) (UniProt P00784). The assay is described as follows: Primary qHTS assay for inhibitors of the protease papain (AID 1645873).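 Also: papain turnover of Z-FR-AMC read as the AMC fluorescence gain over 10 min.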 The conditions noted are these: papain Z-FR-AMC cleavage, AMC fluorescence; series mostly up to 49.8 µM; activity change, negative = inhibition: at the top concentration. A general note: Quantitative high-throughput screening tests each substance at several concentrations.
Papain (Carica papaya), sequence (P00784 whole entry, looked up): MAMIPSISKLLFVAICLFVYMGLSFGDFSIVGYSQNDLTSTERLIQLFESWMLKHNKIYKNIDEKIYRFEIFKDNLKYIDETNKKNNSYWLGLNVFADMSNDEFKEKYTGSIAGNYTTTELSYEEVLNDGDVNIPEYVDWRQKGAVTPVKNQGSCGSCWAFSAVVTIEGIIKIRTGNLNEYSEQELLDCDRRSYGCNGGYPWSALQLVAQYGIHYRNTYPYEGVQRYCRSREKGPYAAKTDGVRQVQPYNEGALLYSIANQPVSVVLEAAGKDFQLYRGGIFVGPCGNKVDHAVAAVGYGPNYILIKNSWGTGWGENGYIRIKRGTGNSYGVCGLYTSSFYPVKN
As to `CCCCCCCCCCCCCCCCCC(=O)OC(CC(=O)O)C[N+](C)(C)C` (stereo unspecified), the “activity change, negative = inhibition” value was 59.3% (inactive).
`CN(C)C(N)=NCCC[C@H](N)C(=O)O`: the “activity change, negative = inhibition” value is 8.01% (inactive).
As to `Cn1c(=O)c2[nH]c(-c3ccccc3)nc2n(C)c1=O`, the “activity change, negative = inhibition” value was -4.05% (inactive).
The same measure for `COc1cccc(C(=O)NCCN2CCN(c3ccc(Cl)cc3)CC2)c1`: -11.3% (inactive).
The same measure for `O=C(c1ccc(Cl)cc1)N1CCN(c2ccc([N+](=O)[O-])c3ncccc23)CC1`: 28.5% (inactive); for `CO[C@H]1O[C@@H]2O[C@]3(C)CC[C@@H]4[C@@H](C)CC[C@H]([C@H]1C)[C@]24OO3`: 16.5% (inactive).
On to `CCC(CO)Nc1nc(NCc2ccccc2)c2ncn(C(C)C)c2n1` (stereo unspecified), for which the “activity change, negative = inhibition” value was -6.03% (inactive).
The same measure for `CCCCCCCC/C=C\CCCCCCCC(=O)NCCO`: 6.21% (inactive); for `CCCC(CCC)C(=O)OC1CC2CCC(C1)[N+]2(C)C` (stereo unspecified): -2.97% (inactive); for `CC1(C)CCC=[N+]1[O-]`: -2.25% (inactive).
In the case of `CCNC(=O)[C@H]1O[C@@H](n2cnc3c(N)nc(NCCc4ccc(CCC(=O)O)cc4)nc32)[C@H](O)C1O` (stereo partly specified) it was -5.31% (inactive); in that of `NC(=O)C1=CN(C2OC(COP(=O)(O)OP(=O)(O)OC[C@H]3O[C@@H](n4cnc5c(N)ncnc54)[C@H](OP(=O)(O)O)[C@@H]3O)C(O)C2O)C=CC1` (stereo partly specified), 5.13% (inactive); in that of `NC(N)=NC(=O)c1nc(Cl)c(N2CCCCCC2)nc1N`, 6.57% (inactive).
In the case of `O=C(O)c1cc(=O)c2ccccc2[nH]1` it was 12.2% (inactive).
Turning to `CNCC[C@H](Oc1ccc(C(F)(F)F)cc1)c1ccccc1`, the “activity change, negative = inhibition” value was 21.9% (inactive).
The same measure for `CNC(=O)[C@H]1O[C@@H](n2cnc3c(NCc4cccc(I)c4)ncnc32)[C@H](O)[C@@H]1O`: 39.5% (inactive).
As for `CC[C@H]1OC(=O)[C@H](C)[C@@H](O[C@H]2C[C@@](C)(OC)[C@@H](O)[C@H](C)O2)[C@H](C)[C@@H](O[C@@H]2O[C@H](C)C[C@H](NC)[C@H]2O)[C@](C)(O)C[C@@H](C)CN(C)[C@H](C)[C@@H](O)[C@]1(C)O`, the “activity change, negative = inhibition” value is 6.75% (inactive).
In the case of `CCCCC#Cc1nc(NC)c2ncn([C@@H]3O[C@H](CO)[C@@H](O)[C@H]3O)c2n1` it was 47.1% (inactive).
The same measure for `O=c1cc(-c2ccccc2)oc2c(O)c(O)ccc12`: -21.5% (inactive); for `NCCCCCCCCCCN`: 6.57% (inactive); for `c1ccc(-c2ccccn2)nc1`: 0.45% (inactive).
As for `NCCCS(=O)(=O)O`, the “activity change, negative = inhibition” value was 33% (inactive).
For the compound `CC(=O)/C=C1\C(=O)N(C)c2ccccc21`, the “activity change, negative = inhibition” value is 18.3% (inactive).
In the case of `CN(C)c1nc(N)c(C(=O)N=C(N)N)nc1Cl` it was -14.9% (inactive).
In the case of `CC(=O)SCC[N+](C)(C)C` it was -9.63% (inactive); in that of `COc1ccc(NC(=O)/C=C/c2ccc(Cl)cc2)cc1`, -3.33% (inactive).
Regarding `COc1cc2c(CCNC(C)=O)c[nH]c2cc1Cl`, the “activity change, negative = inhibition” value is -1.35% (inactive).
In the case of `Nc1nc2c(ncn2[C@@H]2O[C@H](CO)[C@@H](O)[C@@H]2O)c(=O)[nH]1` it was 0.09% (inactive).
In the case of `O=C(NOCC1CC1)c1cc(Br)c(F)c(F)c1Nc1ccc(I)cc1Cl` it was 6.57% (inactive); in that of `O=C(O)CC[C@@H](C(=O)O)N1C(=O)c2ccccc2C1=O`, 0.09% (inactive); in that of `O=C(Nc1ccncc1)c1cc([N+](=O)[O-])ccc1Cl`, 10.4% (inactive).
In the case of `Oc1ccccc1O` it was -1.71% (inactive).
As for `Nc1ccn([C@@H]2O[C@H](CO)[C@@H](O)[C@@H]2O)c(=O)n1`, the “activity change, negative = inhibition” value was 36.7% (inactive).
The same measure for `CCCCCCCCCCCCCCCCCCN(CCCCCCCCCCCCCCCCCC)CCCN(CCO)CCO`: 8.01% (inactive); for `NC[C@@H]1O[C@H](C23CC4CC(CC(C4)C2)C3)Cc2c1ccc(O)c2O`: 7.11% (inactive).
The same measure for `O=C(CCSCc1ccco1)NNC(=O)N1Cc2ccccc2Oc2ccc(Cl)cc21`: 15.6% (inactive).

Source of the values: PubChem BioAssay (NCATS).
